Compounds with a hit are over-represented: about 5.9% of the library has one in this group of screens.
Gal4-VP16 FLuc – VP16 counterscreen qHTS for inhibitors of ROR gamma transcriptional activity | Drosophila S2 Gal4-VP16 UAS-luciferase, luminescence, 20 h | Potency, µM (doses to about 53.6 µM), inactives show at the top dose activity, negative = inhibition, actives largely listed as inhibitors | 3.5% of 310,000 active;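 further: Gal4-VP16 expression switched on by copper sulfate through the metallothionein promoter; potency means the concentration at half of the fitted maximal effect; nearly all actives have a fitted effect of over 50% in size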
GALK inhibitor – qHTS Assay for Inhibitors of Human Galactokinase (GALK); P51570; Purified GALK, Kinase-Glo residual ATP luminescence; Potency, µM (titrated, usually from 57.5 µM), inactives show at the highest dose activity change, negative = inhibition, usual class: inhibitors; 0.007% of 270,000 active; AID 1868, 2009; further: potency means the concentration at half of the fitted maximal effect
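GALK at 5 nM final was combined with compound, 35 uM ATP and 100 uM galactose in HEPES pH8.0 with MgCl2 and DTT. The reaction ran one hour at room temperature before luminescent ATP detection.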
RORg inh – qHTS for inhibitors of ROR gamma transcriptional activity. Potency, µM (series often up to 53.6 µM), inactives show top-dose activity change, negative = inhibition, hits mostly inhibitors. 5.4% of 310,000 active. Drosophila S2 Gal4-RORgamma UAS-luciferase reporter, 20 h. Nuclear receptor ROR-gamma (Mus musculus), P51450; further: potency means the concentration at half of the fitted maximal effect; nearly all actives have a fitted effect of over 60% in size
Target sequence (P51450 whole entry, looked up, the tested form may be a part): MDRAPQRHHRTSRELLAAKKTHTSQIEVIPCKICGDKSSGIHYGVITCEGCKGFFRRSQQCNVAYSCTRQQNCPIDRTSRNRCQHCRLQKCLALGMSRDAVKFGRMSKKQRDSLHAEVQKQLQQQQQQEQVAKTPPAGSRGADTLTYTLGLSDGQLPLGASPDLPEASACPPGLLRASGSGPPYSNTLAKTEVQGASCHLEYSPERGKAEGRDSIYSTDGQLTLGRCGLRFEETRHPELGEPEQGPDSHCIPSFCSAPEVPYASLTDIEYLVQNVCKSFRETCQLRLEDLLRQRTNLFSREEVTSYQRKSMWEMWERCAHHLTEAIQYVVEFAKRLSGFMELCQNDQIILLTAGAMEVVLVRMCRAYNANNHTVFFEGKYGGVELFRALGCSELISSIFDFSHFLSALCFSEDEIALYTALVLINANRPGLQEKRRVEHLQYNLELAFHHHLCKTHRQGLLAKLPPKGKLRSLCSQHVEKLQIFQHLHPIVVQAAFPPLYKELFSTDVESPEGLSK
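A Gal4/UAS one-hybrid system in insect cells: metallothionein-promoter Gal4–ROR gamma fusion plus Photinus luciferase reporter. Copper sulfate 700 uM final, 20 hr ambient incubation, luminescent detection after 10 min with reagent.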
FBPA coupling cs – qHTS Assay for Inhibitors of Fructose-1,6-bisphosphate Aldolase from Giardia Lamblia: Coupling assay counterscreen; coupling enzyme system counterscreen, AmpLite Red fluorescence; activity change, negative = inhibition, % at 58.2 µM, hits read low; 0.67% of 290,000 active; in the data active means activity change below about -30%
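Counterscreen of the coupled detection system alone, without aldolase: glyceraldehyde-3-phosphate coupling enzymes plus AmpLite Red readout. Compounds at 57.5 uM final, 10 min RT preincubation, 20 min RT reaction, fluorescence 525/598 nm.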
TrxR1 inh – qHTS Assay for Inhibitors of Mammalian Selenoprotein Thioredoxin Reductase 1 (TrxR1): qHTS; Thioredoxin reductase 1, cytoplasmic (Rattus norvegicus), O89049; recombinant rTrxR1, NADPH fluorescence consumption, selenite substrate; Potency, µM (highest dose often 114 µM), for the others: top-dose activity change, negative = inhibition, actives largely listed as inhibitors; 1% of 390,000 active; AID 588453, 2011; further: potency means the concentration at half of the fitted maximal effect; nearly all actives have a fitted effect of over 65% in size
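Rat TrxR1 (90 nM in the dispensed reagent) was pre-reduced with 400 uM NADPH for 5 min at room temperature, then incubated with compound for 15 min. After 400 uM selenite was added, NADPH fluorescence (Ex 340/Em 450 nm) was followed for 8 min.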
TrxR1 substrate – qHTS Assay for Substrates of Mammalian Selenoprotein Thioredoxin Reductase 1 (TrxR1): qHTS | 0.01% of 390,000 active | Potency, µM (doses to about 114 µM), inactives show at the top dose activity change, negative = substrate turnover | purified TrxR1 substrate turnover, NADPH consumption readout | Thioredoxin reductase 1, cytoplasmic (Rattus norvegicus), O89049; further: potency means the concentration at half of the fitted maximal effect; nearly all actives have a fitted effect of over 50% in size
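Rat TrxR1, dispensed at 90 nM, was prereduced with 400 uM NADPH (final) for 5 min at ~22 deg C, then incubated with compound 15 min before 400 uM selenite. A first-read NADPH fluorescence drop versus no-compound background flagged substrates.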
* marks the source's active call; other numbers are inactive results; [ ] = another dose, or the depositor's remark. Unless noted, the call rests on the fitted dose curve; in most records, active means well fitted curve in the direction sought with a large enough effect; inconclusive means small, poorly fitted or top-dose-only effect, or another doubt; inactive means no such curve, though single readings can be large; an effect the other way counts as inactive or inconclusive. On the % scale 0 is the no-effect control and ±100 the full control effect.

For Brc1ccc(NC2=Nc3ccccc3CC2)cc1 the results were Gal4-VP16 FLuc inconclusive, GALK inhibitor -0.9%, RORg inh inconclusive, TrxR1 inh -8.8% and TrxR1 substrate -6.5%.
C/C(=N\NC(=O)C1CCCN(S(=O)(=O)c2ccccc2)C1)c1ccccn1 (stereo not given) was read as Gal4-VP16 FLuc 5.01µM*, GALK inhibitor -1.0%, RORg inh 2.82µM*, FBPA coupling cs -1.2, TrxR1 inh 4.9%[57.1 µM] and TrxR1 substrate 13.1%[57.1 µM].
Screening CC(NC(=O)c1ccc(F)cc1)c1ccccc1 (stereo not given) returned Gal4-VP16 FLuc -2.8%, GALK inhibitor 0.7%, RORg inh 9.4%, FBPA coupling cs -0.3, TrxR1 inh -1.1% and TrxR1 substrate 2.0%.
`NC(=O)CC1C(=O)N(c2ccccc2)C(=S)N1NC(=O)c1ccccc1` (stereo not given) gave Gal4-VP16 FLuc -7.3%, GALK inhibitor 5.7%, RORg inh inconclusive, FBPA coupling cs -0.8, TrxR1 inh -1.2% and TrxR1 substrate -6.5%[57.1 µM].
Screening CCc1c2c(nc3ccccc13)OC(C)C2 (stereo not given) returned Gal4-VP16 FLuc -1.0%, RORg inh 0.0% and FBPA coupling cs -0.1.
CCN1CCOC(=O)C1CC(=O)Nc1ccc(C(C)=O)cc1 (stereo not given) was read as TrxR1 inh inconclusive and TrxR1 substrate 3.2%.
For Cc1oc(-c2ccccc2)cc1C(=O)Nc1cccc2ccccc12 the results were Gal4-VP16 FLuc -19.8%, GALK inhibitor 0.2%, RORg inh -31.2%, FBPA coupling cs 6.8, TrxR1 inh inconclusive and TrxR1 substrate 0.8%.
For CCc1cc(C(=O)c2ccc(C)cc2)c(NC(=O)CCl)s1 the results were Gal4-VP16 FLuc -9.9%, GALK inhibitor -1.1%, RORg inh -8.5%, FBPA coupling cs 2.5, TrxR1 inh 31.6µM* and TrxR1 substrate -8.1%.
Screening O=C(NC1CCCc2ccccc21)c1ccc(F)cc1F (stereo not given) returned Gal4-VP16 FLuc -6.4%, GALK inhibitor 5.4%, RORg inh -11.7%, FBPA coupling cs 1.7, TrxR1 inh 10.0% and TrxR1 substrate -1.1%.
`COc1ccc(NC(=O)/C(Cl)=C(/Cl)S(=O)Cc2ccccc2Cl)cn1` (stereo not given) gave Gal4-VP16 FLuc 4.47µM*, GALK inhibitor -1.3%, RORg inh 1µM*, FBPA coupling cs 0.2, TrxR1 inh inconclusive and TrxR1 substrate 7.9%[57.1 µM].
Screening O=C1NC2c3ccccc3CC2O1 (stereo not given) returned Gal4-VP16 FLuc 1.9%, RORg inh -4.9%, FBPA coupling cs -4.5, TrxR1 inh 7.7% and TrxR1 substrate 7.6%[57.1 µM].
Screening CN(C(=O)c1ccco1)c1nnc(-c2ccc(F)cc2)s1 returned Gal4-VP16 FLuc -8.5%, GALK inhibitor -2.5%, RORg inh inconclusive, FBPA coupling cs -1.0, TrxR1 inh 5.5% and TrxR1 substrate -0.9%.
CCC1(CC)N=C(c2ccccc2)C(=S)N1 was read as Gal4-VP16 FLuc 11.2µM*, GALK inhibitor 6.9%, RORg inh 3.55µM*, FBPA coupling cs 0.4, TrxR1 inh 10.4% and TrxR1 substrate 1.0%.
Screening CCOc1ccc2nc(NC(=O)c3ccco3)sc2c1 returned Gal4-VP16 FLuc inconclusive, GALK inhibitor 11.3%, RORg inh inconclusive, FBPA coupling cs -2.3, TrxR1 inh 30.7% and TrxR1 substrate 5.4%.
Screening S=c1[nH]nc(-c2cccnc2)n1Cc1ccccc1 returned Gal4-VP16 FLuc inconclusive, GALK inhibitor 0.0%, RORg inh inconclusive, FBPA coupling cs 5.6, TrxR1 inh -20.2%[57.1 µM] and TrxR1 substrate 8.8%[57.1 µM].
For COc1ccc(S(=O)(=O)NCC(c2ccco2)S(=O)(=O)c2cccs2)cc1OC (stereo not given) the results were TrxR1 inh inconclusive and TrxR1 substrate -2.2%[57.1 µM].
C=CCNC(=S)NNC(=O)CCC(O)CCCCC (stereo not given) was read as Gal4-VP16 FLuc -16.1%, GALK inhibitor 0.2%, RORg inh 10µM*, FBPA coupling cs -0.4, TrxR1 inh -2.5% and TrxR1 substrate -4.1%.
CC1CC(C)(C)Nc2ccc(OC(=O)c3ccco3)cc21 (stereo not given) was read as Gal4-VP16 FLuc 2.51µM*, GALK inhibitor -0.7%, RORg inh 5.01µM*, TrxR1 inh -7.8% and TrxR1 substrate -9.9%.
CC1(C)CC(NC(=O)c2cc([N+](=O)[O-])cc([N+](=O)[O-])c2)CC(C)(C)N1 was read as Gal4-VP16 FLuc -7.3%, GALK inhibitor 0.9%, RORg inh inconclusive, FBPA coupling cs -4.9, TrxR1 inh 51.3% and TrxR1 substrate 7.8%.
For O=C(NNC(=S)Nc1ccc(Br)cc1Cl)c1ccncc1 the results were Gal4-VP16 FLuc 20µM*, GALK inhibitor -0.8%, RORg inh -32.8%, FBPA coupling cs 5.7, TrxR1 inh -36.8% and TrxR1 substrate 8.0%[57.1 µM].
O=C(O)CNC(=S)N(Cc1ccccc1F)C1CCCCC1 was read as Gal4-VP16 FLuc -8.9%, GALK inhibitor 3.7%, RORg inh -0.7%, FBPA coupling cs 0.6, TrxR1 inh 11.8% and TrxR1 substrate 11.3%[57.1 µM].
For O=C(NNC(=S)NC(=O)c1cccs1)c1ccc(O)cc1 the results were Gal4-VP16 FLuc 11.2µM*, GALK inhibitor 0.1%, RORg inh 7.94µM*, TrxR1 inh 1.1% and TrxR1 substrate -2.2%.
COCCNC(=O)c1cc2nc(-c3ccc(F)cc3)cc(C(F)(F)F)n2n1 was read as Gal4-VP16 FLuc -9.2%, GALK inhibitor -2.0%, RORg inh 0.2%, FBPA coupling cs -0.4, TrxR1 inh 23.9%[57.1 µM] and TrxR1 substrate 4.6%[57.1 µM].
O=C1c2[nH]nc(-c3ccc(Br)cc3)c2C(c2cccc(O)c2)N1c1ccc(Cl)cc1 (stereo not given) was read as TrxR1 inh 1.6% and TrxR1 substrate 5.6%.
